Screen size: about 340,000 compounds; about 1,000 (0.29%) were called active. The list is a sample of the results. Potency and affinity values are given separately. Unmarked numbers belong to inactive results. Cut-off read from the data, not from the text of the source: inconclusive = inhibition above about 27% without an active follow-up result; inactive = below that.

A short description of this assay: H1N1 influenza NS1A inhibitors, functional cell based assay (AID 504329). Particulars: percent inhibition, at 12.5 µM, hits give high values.
A word on the inhibition: it is the relative decrease from the control value, in per cent. Consider `COCCN(CC1CCCN(C2Cc3ccccc3C2)C1)C(=O)CCC(C)=O` (centres undefined), for which the inhibition was -22.6%.

As for `CN(CC(=O)Nc1ccc(Cl)cc1F)C1=NS(=O)(=O)c2ccccc21`, the inhibition is 5.4%.

For `COc1ccc(S(=O)(=O)Nc2ccc(NC(C)=O)cc2)cc1[N+](=O)[O-]`, the inhibition is 9.65%.

For the molecule `Clc1ccc(CNc2ccc(N3CCN(Cc4ccccc4)CC3)cc2)cc1`, the inhibition was 20.5%.

Regarding `COc1cc(CNc2ccc(N3CCCC3)cc2)cc(Cl)c1OC`, the inhibition was 21.3%.

As for `CCOc1ccc(CNc2ccc(N3CCCC3)cc2)cc1`, the inhibition is 21.7%.

Turning to `CCOc1c(Cl)cc(CNc2ccc(N3CCCC3)cc2)cc1OC`, the inhibition was 15.9%.

Regarding `COc1ccc(C(=O)Nc2ccc(N3CCN(C(=O)C(C)C)CC3)cc2)cc1[N+](=O)[O-]`, the inhibition was -5.48%.

In the case of `CCOC(=O)C1CCCN(CCC(=O)Nc2ccc(F)c(F)c2)C1` (centres undefined), the inhibition is -6.65%.

Regarding `c1ccc(CSC2=NCCCN2)cc1`, the inhibition was 5.1%.

For `Cc1ccc(NC(=O)CSc2nc3ccccc3c(=O)n2CCCC(=O)N2CCCC2)cc1`, the inhibition is -0.44%.

On to `CCN(CC)c1ccc(/C=C2/C(=O)ON=C2C)cc1`, for which the inhibition is 22.3%.

In the case of `CC1=NN(c2cccc(F)c2)C(=O)/C1=C/c1ccc(N(C)C)cc1`, the inhibition is 15.2%.

Regarding `COc1ccc(NC(=O)CN(C)CC(=O)NCCc2ccc(F)cc2)cc1`, the inhibition is -13.6%.

With `COCCN(Cc1cc2cccc(C)c2n2nnnc12)C(=O)C(F)(F)F`, the inhibition is -4.57%.

For `CN(CCc1cn[nH]c1)Cc1nc(Cc2ccccc2)no1`, the inhibition is 3.23%.

In the case of `Oc1c(CN2CCOCC2)cc(-c2ccccc2)cc1CN1CCOCC1`, the inhibition is 9.91%.

As to `O=C(Oc1c(CN2CCOCC2)cc(Cl)c2cccnc12)c1ccccc1Cl`, the inhibition is 13.5%.

As for `COc1ccc(C(=O)Oc2c(CN3CCOCC3)cc(Cl)c3cccnc23)cc1`, the inhibition is 6.29%.

For `COc1ccc(CN2CCN(C)CC2)cc1OCc1ccccc1`, the inhibition was 0.12%.

In the case of `O=C(Oc1c(CN2CCOCC2)cc(Cl)c2cccnc12)c1ccccc1`, the inhibition was -7.41%.

With `Oc1c(CN2CCOCC2)cc(CN2CCOCC2)cc1CN1CCOCC1`, the inhibition was -23.8%.

In the case of `COc1cc(OC)cc(C(=O)Oc2c(CN3CCOCC3)cc(Cl)c3cccnc23)c1`, the inhibition is -7.03%.

Regarding `CN1CCN(Cc2ccc(OCc3ccccc3)cc2)CC1`, the inhibition was -2.13%.

With `CC(/C=C1\SC(=S)N(CCC(=O)Nc2nc(C)cs2)C1=O)=C\c1ccccc1`, the inhibition is -4.32%.

`COc1ccc(/C=C/c2nc(C)c(-c3ccccc3)c(=O)[nH]2)cc1OC`: the inhibition is 2.31%.

With `CCOc1ccc(C2=CSC3=NCCN23)cc1[N+](=O)[O-]`, the inhibition is -15.6%.

`CCOc1ccc(NC(=S)Nc2ccc(OCc3ccccc3)cc2)cc1`: the inhibition is 22%.

Regarding `CCCc1c(C(=O)Nc2ccc(F)cc2F)cnn1-c1ccccc1`, the inhibition was 2.03%.

Regarding `c1ccc(COc2cccc(CN3CCCCC3)c2)cc1`, the inhibition is 4.44%.

Regarding `COc1cc(C(=O)N(C)C2CCCN(Cc3ccccc3F)C2)cc(OC)c1OC` (centres undefined), the inhibition was -3.71%.

As to `OC(COCc1ccccc1)CN1CCCC1` (centres undefined), the inhibition is -16.3%.

For the molecule `COc1cc(CN2CCCCC2)ccc1OCc1ccccc1`, the inhibition was -0.75%.

As to `Oc1c(CNc2ccccc2)cc(COCc2ccccc2)c2cccnc12`, the inhibition is -1.39%.

On to `CC(C)Oc1cccnc1N(C)C1CCN(Cc2ccccc2)CC1`, for which the inhibition is 7.67%.

For the molecule `CSc1ccc(CN(C)CC(=O)Nc2c(F)cccc2F)cc1`, the inhibition is 4.59%.

Turning to `CC(C)c1ccc(NC(=O)C2=NNC(=O)CC2)cc1`, the inhibition is 8.16%.

In the case of `O=C(CCCCC(=O)OCC1CCCO1)OCC1CCCO1` (centres undefined), the inhibition was -25.2%.

Regarding `O=C1COc2ccccc2N1Cc1ccc(Cl)cc1`, the inhibition was -6.96%.

For the molecule `Cc1c[n+](C)ccc1CC1C([N+](=O)[O-])=C[N-]c2ncnn21` (centres undefined), the inhibition was -6.38%.

With `O=C(Cc1ccc(O)cc1)NCCNC(=S)NCc1ccccc1`, the inhibition is -12.1%.

For the molecule `O=c1oc2ccccc2cc1-c1ccccc1`, the inhibition is -7.16%.

In the case of `O=Cc1c(-c2ccccc2)cc2oc3ccccc3cc1-2`, the inhibition was 10.8%.

Consider `S=C(NCc1ccccn1)Nc1ccccc1Cl`, for which the inhibition was -10.4%.

Take `CCOc1ccc(NC(=O)CC(c2ccccc2)c2ccc(F)cc2)cc1` (centres undefined): the inhibition is -2.67%.

Regarding `O=C(Cc1ccccn1)Nc1ccccc1`, the inhibition is -8.73%.

In the case of `Cc1ccc(NC(=O)C(NCc2ccccn2)c2ccccc2)cc1` (centres undefined), the inhibition is -1%.

With `CCOc1ccc(NC(=O)NCc2ccccn2)cc1`, the inhibition was -5.82%.

`O=C(NCc1ccccn1)Nc1ccccc1Cl`: the inhibition was -1.88%.

Consider `Cc1cc(C)cc(NC(=O)c2ccc(S(=O)(=O)C(F)F)cc2)c1`, for which the inhibition was 15.2%.

Turning to `COC(=O)C(C)Sc1ccc2nnc(-c3ccccc3)n2n1` (centres undefined), the inhibition was 0.68%.

Regarding `COc1ccc(NS(=O)(=O)c2ccc3oc(SCc4ccc(F)cc4)nc3c2)cc1`, the inhibition was -1.81%.

`O=C(O)c1cc(-c2cccs2)nn1-c1cccc(Cl)c1`: the inhibition was -3.66%.

As for `CC(C)CCNC(=O)CSc1nnc(-c2ccc(S(=O)(=O)N3CCCC3)cc2)n1C`, the inhibition was 1.62%.

With `O=C(CSc1n[nH]c(-c2cccs2)n1)NCCc1ccccc1`, the inhibition was -3.95%.

With `COCCN=c1scc(-c2ccco2)n1/N=C/c1ccc(O)c(O)c1O`, the inhibition was 13.4%.

Consider `CN=c1scc(-c2cccs2)n1/N=C/c1ccc(O)c(O)c1O`, for which the inhibition was 28.1%.

As for `Cc1ccc(S(=O)(=O)N2CCN(C(=O)C3CCCC3)CC2)cc1C`, the inhibition is -7.76%.

With `CCCCC(=O)NC(c1ccc(N(CC)CC)cc1)c1ccc2cccnc2c1O` (centres undefined), the inhibition is 11.6%.

Turning to `CCCC(=O)NC(c1ccc(C(C)C)cc1)c1ccc2cccnc2c1O` (centres undefined), the inhibition was -11.7%.

For `CCCCC(=O)NC(c1ccccc1)c1ccc2cccnc2c1O` (centres undefined), the inhibition was 17.1%.

In the case of `CCCC(=O)NC(c1ccc(Cl)cc1)c1ccc2cccnc2c1O` (centres undefined), the inhibition is -7.24%.

In the case of `CCCCC(=O)NC(c1ccc(C(C)C)cc1)c1ccc2cccnc2c1O` (centres undefined), the inhibition is -9.31%.

With `CCCC(=O)NC(c1ccc(C)cc1)c1ccc2cccnc2c1O` (centres undefined), the inhibition is 4.97%.

(Values after PubChem BioAssay AID504329 (Southern Research Specialized Biocontainment Screening …, 2011).)
